HCV NS3h FP = blocks HCV NS3 helicase binding to DNA; NS3h Cy5-dT15 DNA binding, fluorescence polarization; inhibition, % at 100 µM; 16,000 compounds, 1.6% hits; AID 687043;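 active = inhibition above the average over every tested compound plus 3 SD, cut at about 40% in these data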
Cy5 interf NS3h = enhances or quenches Cy5 fluorescence in NS3h assay; 16,000 compounds, 6% hits; fluorescence interference ratio at 100 µM; Cy5-dT15 DNA with NS3h, fluorescence interference; actives lie on both sides; signal over control mean, under 1 quenches;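 active = compound fluorescence over control fluorescence at most 0.8, a quencher, or at least a set upper limit, an enhancer; inactive = ratio between 0.8 and the set upper limit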
Hits are given with their value; . = inactive. Most compounds without a hit are left out; they make up all but 6.9% or so of the library.

SMILES	HCV NS3h FP	Cy5 interf NS3h
CCN1C(=O)/C(=C\c2cc(Br)ccc2OCc2ccccc2)SC1=S	.	.
Cc1cccc(C(=O)NCC(O)c2ccccc2)c1 (stereo not given)	.	.
O=[N+]([O-])c1cccc(-c2nc(-c3ccc(Cl)cc3)no2)c1	.	.
Cc1nc2cc(Nc3nnc(-c4ccc(Cl)cc4)c4ccccc34)ccc2n1C	.	0.672
O=C1NN=C2C3CCC4CC12CC1(C3)C(=O)NN=C41	.	0.736
Cc1cc(C(=O)N/N=C\c2ccc(I)o2)n[nH]1	.	.
CCO/C(C)=C1\C(=O)Nc2ccccc21	.	.
O=C1S/C(=C/c2cccc(O)c2)C(=O)N1c1ccccc1	.	.
CC1CCCN(C(=O)c2ccccc2)C1 (stereo not given)	.	0.79
COc1cc(C2C3=C(CC(C)(C)CC3=O)OC3=C2C(=O)CC(C)(C)C3)ccc1OCc1ccc([N+](=O)[O-])cc1	.	0.8
c1ccc2cc3[nH]c(CN4CCOCC4)nc3cc2c1	.	.
O=C(Oc1ccc(Oc2ccccc2)cc1)c1ccc(Br)o1	.	1.22
CCCCOC(=O)c1ccc(NC(=O)c2cccc(Cl)c2Cl)cc1	.	0.69
N#Cc1c(N2CCCCC2)ncc2cc3ccccc3nc12	.	.
CN1C(=O)C(=O)c2cc(Br)ccc21	.	0.74
O=C(Nc1cccc(Br)c1)c1cc([N+](=O)[O-])ccc1Cl	.	.
COc1cccc(C(=O)Nc2ccc3nn(-c4ccc(Cl)cc4)nc3c2)c1	.	.
CCCCNC(=O)/C(=C/c1ccc(C)o1)NC(=O)c1ccccc1	.	0.66
Cc1ccccc1NC(=O)c1c(NC(=O)Cc2ccccc2)sc2c1CCCCC2	.	.
Fc1cnc(N2CCOCC2)nc1N1CCN(c2ccccc2)CC1	.	.
CCOC(=O)c1sc(NC(=O)c2cncc(Br)c2)nc1C	.	.
Cc1ccc(-c2nc3ccccn3c2NC(=O)c2ccccc2)cc1	.	0.78
CC(=O)N1C(=O)/C(=C2/SC(=Nc3ccc(Br)cc3)NC2=O)c2ccccc21	.	1.2
O=[N+]([O-])c1cccc(-c2noc(-c3ccc(I)cc3)n2)c1	.	.
COC(=O)COc1ccc(/C=C2/C(=O)N(c3ccccc3)N=C2C)cc1	.	.
SMILES	HCV NS3h FP	Cy5 interf NS3h
Cc1nc2ccccn2c(=O)c1[N+](=O)[O-]	.	.
Cc1ccc(NC(=O)c2ccc(Oc3ccc([N+](=O)[O-])cc3)cc2)cc1C	.	.
O=[N+]([O-])c1ccc2c(c1)C1C=CCC1C(c1cccc(Cl)c1Cl)N2 (stereo not given)	.	.
Cc1ccc(C)c(NCC(=O)Nc2c(C)cccc2C)c1	.	.
CC(=O)Nc1sc2c(c1C(=O)Nc1ccccc1C)CCC2	.	.
COc1ccc(/C=C2\C(=O)NC(=O)N(c3cc(C)cc(C)c3)C2=O)cc1	.	.
CCC1=NN2C(=N)/C(=C/c3cccs3)C(=O)N=C2S1	.	.
O=C(c1cccc(N2C(=O)C3C4C=CC(C4)C3C2=O)c1)c1cccc(N2C(=O)C3C4C=CC(C4)C3C2=O)c1 (stereo not given)	43	.
COc1ccc(Br)cc1/C=C1/SC(=S)N(Cc2ccccc2)C1=O	.	0.69
Cc1cccc(C(=O)N2CCC(C(N)=O)CC2)c1	.	.
CCOc1ccccc1N1C(=O)CC(Sc2ccccc2C(=O)O)C1=O (stereo not given)	.	.
Cc1ccc(CSc2nnc(-c3cccc(F)c3)n2-c2ccccc2)cc1	.	.
COCCNC(=O)c1ccc([N+](=O)[O-])cc1	.	0.72
O=C(Nc1ccc(O)cc1)c1ccc2c(c1)C(=O)N(c1ccc([N+](=O)[O-])cc1)C2=O	.	0.65
O=C(Nc1ccc(N2CCOCC2)cc1)c1cccc(Cl)c1Cl	.	0.67
O=c1cc(-c2ccccc2)c2cc(Cl)ccc2[nH]1	.	.
O=C(NC(=S)NCc1cccnc1)c1cccs1	.	.
COC(=O)c1ccc(C(=O)OC)c(NC(=O)c2c(Cl)cccc2Cl)c1	.	.
CC(O)CNC(=O)C(=O)NCc1ccc2c(c1)OCO2 (stereo not given)	.	.
Cc1ccc(C(=O)O/N=C(/N)c2ccc(Cl)cc2)cc1[N+](=O)[O-]	.	.
O=C(O)c1cccc2c(Br)ccc(C(=O)O)c12	.	0.68
O=C(COc1ccc([N+](=O)[O-])cc1)Nc1cccc(Cl)c1Cl	.	.
CC(=O)N1c2ccccc2-c2c(ssc2=S)C1(C)C	.	.
O=C(CCC(=O)OCC(F)(F)C(F)F)Nc1nc2ccccc2s1	.	0.71
Nc1ccc(C(=O)c2ccc(N)c(N)c2)cc1N	.	.
SMILES	HCV NS3h FP	Cy5 interf NS3h
COc1ccc(CN2C(=O)NC(=O)/C(=C\C=C\c3ccccc3)C2=O)cc1	.	1.9
O=C(CSc1nnc(-c2ccco2)n1-c1ccccc1)CSc1nnc(-c2ccco2)n1-c1ccccc1	.	.
Cc1ccc(C(=O)Nc2c(C(=O)Nc3ccccc3)cnn2-c2ccccc2)cc1	.	.
COc1ccc(C(=O)CSc2nc(C)cc(C)n2)cc1	.	.
CCOC(=O)c1sc(NC(=O)c2ccc(OCC)c(Cl)c2)nc1C	57	.
Cc1cc(C)nc(N=C(N)Nc2ccc(Cl)cc2C(=O)c2ccccc2)n1	.	0.792
O=C1N=c2ccccc2=C1c1sc(=S)n(-c2ccc(C(=O)O)cc2)c1O	.	1.2
NC(=O)c1cc(NC(=O)c2cccc(F)c2)c(Cl)cc1Cl	.	.
COc1ccc(/C=C2\C=C(c3ccc(Br)cc3)OC2=O)c(C)c1	.	.
Cc1ccc(S(=O)(=O)N=Nc2c(O)[nH]c3ccc(Br)cc23)cc1C	.	.
O=C(NC[n+]1ccccc1)c1ccc(Cl)cc1	.	1.2
CC1CCN(Cn2[nH]c(=O)ccc2=O)CC1	.	.
CCOc1cc(/C=C2\C(=O)NC(=O)N(c3ccc(Cl)cc3)C2=O)cc(I)c1OC	.	.
Cc1cccc(OCC(=O)Nc2ccc3c(c2)OCO3)c1C	.	.
COc1ccc(C(=O)c2c(C)oc3ccc(O)cc23)cc1	.	.
C=CCOc1c(I)cc(C=C2C(=O)NC(=S)NC2=O)cc1OCC	.	0.71
CN(C1=NC(=O)/C(=C\C(Cl)=C\c2ccc([N+](=O)[O-])cc2)S1)c1ccc(O)cc1	.	0.405
CCOC(=O)C1=C(C)NC2=C(C(=O)CC(C)(C)C2)C1c1coc2ccccc2c1=O (stereo not given)	.	.
CC(c1ccccc1)c1nnc(NC(=O)c2ccco2)s1 (stereo not given)	.	.
CC1=NN(c2cccc(C(=O)O)c2)C(=O)/C1=C\c1ccc(-c2cc([N+](=O)[O-])ccc2C)o1	.	.
COc1ccc2nc(SCC(=O)Nc3ccccc3)[nH]c2c1	.	.
COc1cc(/C=C2/SC(=S)N(CCC(=O)Nc3ccccc3C(=O)O)C2=O)cc(OC)c1OC	.	.
CCN1C(=O)/C(=C\c2ccccc2OCCOc2cccc(OC)c2)SC1=S	.	.
O=C1C(=O)N(c2cccc([N+](=O)[O-])c2)C(c2ccc(F)cc2)C1=C(O)c1ccccc1 (stereo not given)	.	.
